Reference: PubChem BioAssay (EPA / NIEHS)
Records with an inconclusive call do not appear. The source made the active and inactive calls. How the source made its calls: active means hit-call score of the fitted dose curve at least 0.9, where 1 is the maximum; inconclusive means response in the unintended direction; inactive means score below 0.9.

Assays:
[1] = target: Luciferin 4-monooxygenase (Photinus pyralis) (UniProt P08659); assay: CCTE_Simmons_QuantiLum_inhib_2: CCTE's Firefly Luciferase Inhibition Assay, Simmons Lab (AID 2283767)
Summary of the method: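 Luminescence loss relative to DMSO vehicle defines inhibition; detection reagent containing 150 uM D-luciferin and 147 uM dATP (final, pH 7.8) is injected immediately before each read. Enzyme is preincubated with an 8-point titration (5 nM–87.5 uM final) for 30 min at 37C.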

[2] = ACEA_AR_antagonist_AUC_viability: ACEA Biosciences xCELLigence Real-Time Cell Analysis on Androgen Receptor Antagonism for Viability (AID 2283776);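 further: 22Rv1 human prostate cancer cells growing on impedance electrode plates; hits lower the growth signal relative to DMSO meaning cytotoxicity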
Summary of the method: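 Real-time electrical impedance tracks 22Rv1 proliferation after continuous compound exposure (top 100 uM final, 1:4 steps, 8 concentrations). The 80 h area-under-curve serves as the cytotoxicity readout relative to DMSO.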

[3] = test system: chicken Androgen Receptor (AR), gene 422165; assay: ATG_chAR_XSP1: Attagene TRANS-FACTORIAL Multi-Species (XSP1) HepG2 Assay for chicken Androgen Receptor (AR) (AID 2283768)
Summary of the method: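 HepG2 cells transiently transfected with multiplexed GAL4-UAS reporter units expressing chimeric chicken AR-Gal4; 3 nM 6-alpha-fluorotestosterone for partial AR stimulation; 24 h after dosing, reporter mRNA by RT-PCR and capillary electrophoresis, gain-of-signal versus DMSO.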

[4] = test system: frog Androgen Receptor (AR), gene 399456; assay: ATG_frAR_XSP1: Attagene TRANS-FACTORIAL Multi-Species (XSP1) HepG2 Assay for frog Androgen Receptor (AR) (AID 2283770)
[5] = target: zebrafish Estrogen Receptor (ESR1), esr1 (gene 259252) (UniProt P57717); assay: ATG_zfER1_XSP1: Attagene TRANS-FACTORIAL Multi-Species (XSP1) HepG2 Assay for zebrafish Estrogen Receptor (ESR1) (AID 2283772)
Summary of the method: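 Transfect HepG2 with GAL4-UAS multi-reporter constructs; treat 24 h (medium carries 3 nM 6-alpha-fluorotestosterone); extract RNA, reverse-transcribe, PCR-amplify, FAM-label, digest with HpaI; resolve by capillary electrophoresis and compare against DMSO baseline.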

[6] = test system: zebrafish Estrogen Receptor (ESR2B), gene 317733; assay: ATG_zfER2b_XSP1: Attagene TRANS-FACTORIAL Multi-Species (XSP1) HepG2 Assay for zebrafish Estrogen Receptor (ESR2B) (AID 2283773)
Summary of the method: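 HepG2 cells transiently transfected with multiple GAL4-UAS reporter units expressing chimeric zebrafish ER2b-Gal4; 24 h chemical exposure with 3 nM 6-alpha-fluorotestosterone present. Reporter mRNA measured by RT-PCR and capillary electrophoresis; gain of signal fitted versus DMSO.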

[7] = test system: frog Estrogen Receptor (ESR2), gene 100174814; assay: ATG_frER2_XSP1: Attagene TRANS-FACTORIAL Multi-Species (XSP1) HepG2 Assay for frog Estrogen Receptor (ESR2) (AID 2283774)
Summary of the method: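 HepG2 cells transiently transfected with GAL4-UAS multiplexed reporter units expressing chimeric NR-Gal4 proteins; reporter mRNA measured 24 h after dosing by RT-PCR, FAM labeling, HpaI digestion and capillary electrophoresis. Gain-of-signal relative to DMSO; 3 nM 6-alpha-fluorotestosterone present.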

[8] = ACEA_AR_agonist_AUC_viability: ACEA Biosciences xCELLigence Real-Time Cell Analysis on Androgen Receptor Agonism for Viability (AID 2283775);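 on AC50: viability read 80 hours after compound addition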
Summary of the method: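 Real-time impedance tracking of 22Rv1 growth, readings every 5 min for 5 h then hourly; area-under-curve viability endpoint at 80 hours, relative to DMSO. Compounds at eight concentrations, 1:4 steps, top 100 uM, n = 2.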

[9] = test system: frog Estrogen Receptor (ESR1), gene 398734; assay: ATG_frER1_XSP1: Attagene TRANS-FACTORIAL Multi-Species (XSP1) HepG2 Assay for frog Estrogen Receptor (ESR1) (AID 2283777)
Summary of the method: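 Read-out: fluorescent reporter mRNA via RT-PCR, HpaI digestion and capillary electrophoresis, after 24 h chemical exposure of transiently transfected human HepG2 cells expressing exogenous NR-Gal4 chimeras. DMSO served as baseline for positive-direction fitting.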

[10] = target: chicken Estrogen Receptor (ESR1), ESR1 (gene 396099) (UniProt P06212); assay: ATG_chERa_XSP1: Attagene TRANS-FACTORIAL Multi-Species (XSP1) HepG2 Assay for chicken Estrogen Receptor (ESR1) (AID 2283779)
Summary of the method: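 HepG2 cells transiently transfected with multiplexed GAL4-UAS reporter units expressing chimeric NR-Gal4 proteins; 3 nM 6-alpha-fluorotestosterone present. Reporter mRNA measured 24 h after dosing by RT-PCR, FAM labelling, HpaI digest and capillary electrophoresis; gain of signal versus DMSO.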

[11] = ArunA_CellTiter_hNC: Viability Assessment in the ArunA Biomedical's Oris Neural Crest (hNC) Cell Migration Assay (AID 2283752)
Summary of the method: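 Cell titer was measured with the CellTiter Aqueous One reagent after 72 h of chemical dosing. Cells were H9-derived embryonic neural crest stem cells seeded on Matrigel, 60,000 per well, and given 16 h at 37C beforehand.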

[12] = ArunA_CellTiter_hNP: Viability Assessment in the ArunA Biomedical's Oris Neural Crest (hNC) Cell Migration Assay (AID 2283753)
Summary of the method: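 H9-derived hNP1 neuroprogenitors, 60,000/well on Matrigel, cultured 16 h, then 72 h chemical exposure in test medium. Cell titer via CellTiter Aqueous One; positive-direction fit vs DMSO.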

[13] = ArunA_Migration_hNP: ArunA Biomedical's Oris Neuroprogenitor (hNP) Cell Migration Assay (AID 2283754)
Summary of the method: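 Human H9-derived hNP1 neuroprogenitors on Matrigel with LIF/bFGF, plated around seeding stoppers for 16 h at 37C; stoppers removed at start of 72 h chemical exposure. Calcein-AM staining, fluorescence 494/517 nm in detection zone; loss-of-signal vs DMSO; cytochalasin D control.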

[14] = ArunA_Migration_hNC: ArunA Biomedical's Oris Neural Crest (hNC) Cell Migration Assay (AID 2283755)
Summary of the method: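 Human H9-derived neural crest stem cells, 60,000/well on Matrigel, 16 h at 37C, then 72 h chemical exposure after seeding-stopper removal. Migration into detection zone read as calcein-AM fluorescence (ex494/em517), relative to DMSO.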

[15] = ArunA_NOG_NucleusCount: ArunA Biomedical's Neurite Outgrowth (NOG) Assay for Nucleus Count (AID 2283756)
Summary of the method: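 Human H9-derived differentiated neurons were exposed for 48 h right after seeding. Hoechst-stained nuclei gated by size and intensity were counted by automated high-content imaging as viable neurons. Loss of signal vs DMSO.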

[16] = ArunA_NOG_NeuriteLength: ArunA Biomedical's Neurite Outgrowth (NOG) Assay for Neurite Length (AID 2283757)
Summary of the method: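 Differentiated human H9-derived neurons were exposed for 48 h from seeding, then stained with Hoechst and βIII-tubulin. Automated high-content imaging gave total neurite length per valid neuron, counting processes >10 um. Loss of signal was scored versus DMSO.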

[17] = ArunA_NOG_NeuritesPerNeuron: ArunA Biomedical's Neurite Outgrowth (NOG) Assay for Neurites Per Neuron (AID 2283758)
Summary of the method: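 Differentiated human H9-derived neurons exposed to chemicals for 48 h from seeding, then stained with Hoechst and βIII-tubulin/DyLight 488. Automated imaging counted neurites (processes >10 um) per valid neuron; loss of signal versus DMSO scored.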

[18] = ArunA_NOG_BranchPointsPerNeurite: ArunA Biomedical's Neurite Outgrowth (NOG) Assay for Branch Points Per Neurite (AID 2283759)
Summary of the method: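 Automated image analysis traced neurites (processes >10 um) from valid cell bodies after Hoechst and βIII-tubulin staining. hNN cells from H9 embryonic stem cells, 48 h exposure. Fitted bidirectionally against DMSO.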

[19] = test system: zebrafish Estrogen Receptor (ESR2A), gene 317734; assay: ATG_zfER2a_XSP1: Attagene TRANS-FACTORIAL Multi-Species (XSP1) HepG2 Assay for zebrafish Estrogen Receptor (ESR2A) (AID 2283778)
Summary of the method: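 HepG2 cells transiently transfected with multiplexed GAL4-UAS reporter units and chimeric NR-GAL4 receptors; 24 h compound exposure with 3 nM 6-alpha-fluorotestosterone present. Reporter mRNA quantified by RT-PCR and capillary electrophoresis, gain-of-signal fitted relative to DMSO.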

[20] = test system: zebrafish Androgen Receptor (AR), gene 100005148; assay: ATG_zfAR_XSP1: Attagene TRANS-FACTORIAL Multi-Species (XSP1) HepG2 Assay for zebrafish Androgen Receptor (AR) (AID 2283771)
Summary of the method: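 HepG2 cells were transiently transfected with a zebrafish AR-GAL4 reporter system and partially stimulated with 3 nM 6-alpha-fluorotestosterone. Reporter mRNA was measured after 24 h dosing by RT-PCR with capillary electrophoresis, and gain-of-signal was fitted relative to DMSO.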

Measured: AC50

Chain of zebrafish Estrogen Receptor (ESR1), esr1 (gene 259252) (P57717 whole entry, looked up, the tested form may be a part): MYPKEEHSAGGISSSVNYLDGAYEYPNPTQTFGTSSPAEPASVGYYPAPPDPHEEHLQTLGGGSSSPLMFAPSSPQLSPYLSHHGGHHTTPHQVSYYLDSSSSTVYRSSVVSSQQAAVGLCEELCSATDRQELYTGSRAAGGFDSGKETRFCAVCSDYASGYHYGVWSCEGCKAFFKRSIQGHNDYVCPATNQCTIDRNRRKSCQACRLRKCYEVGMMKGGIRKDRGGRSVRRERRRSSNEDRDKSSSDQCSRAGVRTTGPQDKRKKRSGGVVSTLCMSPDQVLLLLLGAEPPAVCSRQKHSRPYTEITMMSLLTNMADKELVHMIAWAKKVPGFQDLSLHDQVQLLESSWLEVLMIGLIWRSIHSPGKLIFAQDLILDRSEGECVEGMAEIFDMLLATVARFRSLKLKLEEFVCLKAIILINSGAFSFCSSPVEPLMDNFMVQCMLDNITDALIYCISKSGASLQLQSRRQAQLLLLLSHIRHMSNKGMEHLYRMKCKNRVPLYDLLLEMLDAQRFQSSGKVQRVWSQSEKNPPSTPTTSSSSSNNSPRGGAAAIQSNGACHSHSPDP
Chain of chicken Estrogen Receptor (ESR1), ESR1 (gene 396099) (P06212 whole entry, looked up, the tested form may be a part): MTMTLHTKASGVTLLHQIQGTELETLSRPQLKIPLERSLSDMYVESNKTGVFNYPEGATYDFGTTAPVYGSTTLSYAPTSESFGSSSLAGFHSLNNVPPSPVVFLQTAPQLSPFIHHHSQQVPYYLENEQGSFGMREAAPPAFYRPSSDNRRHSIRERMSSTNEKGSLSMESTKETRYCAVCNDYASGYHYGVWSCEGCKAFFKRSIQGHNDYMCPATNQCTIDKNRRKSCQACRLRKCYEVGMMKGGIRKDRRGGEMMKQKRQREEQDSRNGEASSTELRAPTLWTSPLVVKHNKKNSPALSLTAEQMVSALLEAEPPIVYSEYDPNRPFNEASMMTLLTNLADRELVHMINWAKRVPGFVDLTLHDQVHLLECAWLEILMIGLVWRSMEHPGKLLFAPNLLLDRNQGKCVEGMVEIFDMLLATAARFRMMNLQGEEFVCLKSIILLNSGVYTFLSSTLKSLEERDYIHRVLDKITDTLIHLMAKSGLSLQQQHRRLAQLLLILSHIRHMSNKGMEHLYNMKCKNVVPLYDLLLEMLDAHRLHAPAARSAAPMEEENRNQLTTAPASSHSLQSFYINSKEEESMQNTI
Chain of Luciferin 4-monooxygenase (Photinus pyralis) (P08659 whole entry, looked up): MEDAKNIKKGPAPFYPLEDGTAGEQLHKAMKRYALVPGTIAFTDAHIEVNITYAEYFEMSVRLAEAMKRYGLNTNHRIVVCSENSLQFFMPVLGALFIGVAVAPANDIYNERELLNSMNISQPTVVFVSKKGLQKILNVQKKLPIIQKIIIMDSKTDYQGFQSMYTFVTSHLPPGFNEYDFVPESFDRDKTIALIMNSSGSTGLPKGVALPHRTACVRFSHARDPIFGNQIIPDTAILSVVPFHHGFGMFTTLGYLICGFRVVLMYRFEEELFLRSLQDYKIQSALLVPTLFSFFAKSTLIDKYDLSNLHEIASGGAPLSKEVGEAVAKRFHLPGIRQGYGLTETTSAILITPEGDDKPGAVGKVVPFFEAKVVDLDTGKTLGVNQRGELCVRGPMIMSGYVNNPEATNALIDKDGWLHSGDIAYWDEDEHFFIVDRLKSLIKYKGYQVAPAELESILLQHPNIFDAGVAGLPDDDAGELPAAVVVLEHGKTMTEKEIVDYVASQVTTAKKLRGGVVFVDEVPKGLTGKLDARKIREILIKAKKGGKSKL

CC1=C(C(=O)Nc2ccccc2)SCCO1
inactive: [1] | [2]

COP(=S)(OC)Oc1nc(Cl)c(Cl)cc1Cl
inactive: [1] | [5] | [8]
active: [3] 3.31 µM | [4] 5.58 µM | [6] 46.6 µM | [7] 61.6 µM | [9] 31 µM | [10] 27.8 µM

N#Cc1nn(-c2c(Cl)cc(C(F)(F)F)cc2Cl)c(N)c1S(=O)C(F)(F)F (stereo not drawn)
active: [11] 43.8 µM | [12] 36.8 µM | [13] 50 µM | [14] 30.9 µM | [15] 23.2 µM | [16] 31.8 µM | [17] 32 µM | [8] 40.6 µM | [2] 31.2 µM
inactive: [18]

COC(=O)N(OC)c1ccccc1COc1ccn(-c2ccc(Cl)cc2)n1
inactive: [3] | [5] | [6] | [7] | [9] | [19]
active: [8] 25.9 µM | [2] 26.8 µM

CCOC(=O)C(Cl)Cc1cc(-n2nc(C)n(C(F)F)c2=O)c(F)cc1Cl (stereo not drawn)
inactive: [8]

CCc1nn(C)c(C(=O)NCc2ccc(C(C)(C)C)cc2)c1Cl
active: [8] 25.3 µM | [2] 19.4 µM

Cc1c(F)c(F)c(COC(=O)C2C(/C=C(\Cl)C(F)(F)F)C2(C)C)c(F)c1F (stereo not drawn)
active: [2] 30.6 µM
inactive: [8]

N#CC(CCc1ccc(Cl)cc1)(Cn1cncn1)c1ccccc1 (stereo not drawn)
active: [8] 50 µM | [2] 25.7 µM

COc1ccc(C(c2ccc(OC)cc2)C(Cl)(Cl)Cl)cc1
inactive: [20] | [5] | [19]
active: [6] 1.08 µM | [7] 1.09 µM | [8] 80.8 µM | [2] 76.7 µM | [9] 0.368 µM | [10] 1.97 µM

C=CC1(C)OC(=O)N(c2cc(Cl)cc(Cl)c2)C1=O (stereo not drawn)
inactive: [20] | [7] | [9] | [19]
active: [6] 168 µM | [8] 38.5 µM | [2] 83.7 µM | [10] 59.9 µM
